Bioassay records deposited in PubChem by National Center for Advancing Translational Sciences (NCATS).
The list is not random: actives were taken first. Their share in the collection is about 7.9%.
MCF10A rerep: inducers of DNA re-replication in MCF 10A breast cells | AID 624296 | Potency, µM (top dose mostly 46.1 µM), for inactives: at the top dose activity, positive = re-replication, most hits filed as activators | MCF 10A DNA re-replication, Hoechst nuclear intensity, 48 h | 2.9% of 350,000 active; note: % of control where 0% means no effect; nearly all actives have a fitted effect of over 50% in size
HT1080NT lethal: kills 2HG-producing HT-1080-NT fibrosarcoma cells; Potency, µM (highest dose often 46.1 µM), for the others: top-dose activity, negative = less viability, most hits filed as cytotoxic; 1.6% of 360,000 active; HT-1080-NT fibrosarcoma viability, CellTiter-Glo ATP luminescence, 48 h; AID 686970;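 note: NT is the 2HG producing partner of a matched IDH1 knockdown line; 0% = DMSO-treated cells and -100% = media-only wells without cells; nearly all actives have a fitted effect of over 55% in size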
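750 cells/well, RPMI + 5% FBS; 2 h settle, compound pin-transfer, 48 h at 37 degrees C. CellTiter-Glo 10 min RT, luminescence. Normalized to DMSO and media-only wells.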
KB-3-1 cytotox: KB-3-1 parental cell cytotoxicity. 1.4% of 400,000 active. Potency, µM (series often up to 46.1 µM), hits mostly cytotoxic. AID 1347075. KB-3-1 viability, CellTiter-Glo ATP luminescence, 72 h; note: % is set by controls: 0 for no effect and ±100 for the full control effect; nearly all actives have a fitted effect of over 60% in size
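Multi-concentration cytotoxicity screen in KB-3-1 cells grown in DMEM lacking phenol red with 10% FBS. After 72 h at 37 °C with compound, ATP-dependent luminescence was recorded.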
KB-V1 cytotox: kills drug-selected multidrug resistant KB-V1 cells. KB-V1 MDR cells viability, CellTiter-Glo, 72 h. Potency, µM (doses to about 46.1 µM), hits mostly cytotoxic. 3.4% of 400,000 active; note: % is set by controls: 0 for no effect and ±100 for the full control effect; nearly all actives have a fitted effect of over 60% in size
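Drug-selected KB-V1 cells, grown in DMEM lacking phenol red with 10% FBS, receive compound titrations; after three days at 37 degrees C, surviving cell ATP is quantified by CellTiter-Glo luminescence and responses normalized and curve-fitted.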
SW480 rerep: inducers of DNA re-replication in SW480 colon cancer cells | SW480 DNA re-replication, Hoechst DNA content imaging, 48 h | Potency, µM (series often up to 46.1 µM), inactives show top-dose re-replication activation, hits mostly activators | 1.8% of 340,000 active; note: % of control where 0% means no effect; nearly all actives have a fitted effect of over 55% in size
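250 cells/well; 23 nL cpd via pin tool; 48 hr, 37 C, 5% CO2; Hoechst 40 min; imager read of total nuclear intensity, ex 405/em 500-530 nm.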
HT1080 IDH1KD tx: HT-1080 IDH1 knockdown cell toxicity (counter line). HT-1080 IDH1 knockdown viability, ATP luminescence, 48 h. Potency, µM (highest dose often 46.1 µM), for the others: at the highest dose activity, negative = toxicity, actives largely listed as cytotoxic. 2% of 360,000 active. AID 686971;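 note: 0% = DMSO wells and -100% = cell-free medium wells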
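% activity derives from luminescence (CellTiter-Glo), normalised to DMSO and no-cell wells. HT-1080-IDH1KD cells, 750/well, had 48 h compound exposure at 37 °C.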
The depositor's hits bear a star. Calls come from the whole dose curve; as a rule, active = well fitted curve in the direction sought with a large enough effect; inconclusive = small, poorly fitted or top-dose-only effect, or another doubt; inactive = no such curve, though single readings can be large; an effect the other way counts as inactive or inconclusive. Potency is the fitted concentration of half-maximal effect.

Results for O=C(Cc1c(F)cccc1Cl)N/N=C/c1cccnc1 ?
MCF10A rerep: 0.3%; HT1080NT lethal: 7.3%; KB-3-1 cytotox: inactive; KB-V1 cytotox: inconclusive; SW480 rerep: -28.2%; HT1080 IDH1KD tx: 7.8%

Results for CC(C)(C)NCc1cccn1-c1sc2c(c1C#N)CCCC2 ?
MCF10A rerep: 12.1%; HT1080NT lethal: -0.4%; KB-3-1 cytotox: inactive; KB-V1 cytotox: 16.4µM*; SW480 rerep: -3.2%; HT1080 IDH1KD tx: 5.3%

How did Cc1ccc2cc(C(c3nnnn3CC3CCCO3)N3CCCC4(CCCCC4)C3)c(=O)[nH]c2c1 (stereo not given) do in these assays?
MCF10A rerep: -6.6%; HT1080NT lethal: 5.0%; KB-3-1 cytotox: inactive; KB-V1 cytotox: 14.6µM*; SW480 rerep: -2.1%; HT1080 IDH1KD tx: 5.7%

Results for O=Cc1cc2c3c(c1)CCCN3CCC2 ?
KB-3-1 cytotox: inactive; KB-V1 cytotox: inactive

How did Cc1cc(Cl)ccc1OCCCC(=O)NNC(=O)c1ccncc1 do in these assays?
MCF10A rerep: 3.3%; HT1080NT lethal: -0.8%; KB-3-1 cytotox: inconclusive; KB-V1 cytotox: inconclusive; SW480 rerep: -15.6%; HT1080 IDH1KD tx: -11.2%

Results for COc1ccc(C(C(=O)NC2CCCC2)N(C(=O)c2snc(-c3ccc(F)cc3)c2N)c2ccccc2)cc1 (stereo not given) ?
MCF10A rerep: 1.5%; HT1080NT lethal: 4.9%; KB-3-1 cytotox: inactive; KB-V1 cytotox: inactive; SW480 rerep: 17.1%; HT1080 IDH1KD tx: 0.2%

How did O=c1[nH]c(S)nc2sc3c(c12)CCCC3 do in these assays?
MCF10A rerep: inconclusive; HT1080NT lethal: -11.7%; KB-3-1 cytotox: inactive; KB-V1 cytotox: inactive; SW480 rerep: -0.1%; HT1080 IDH1KD tx: -5.3%

How did Cc1ccc2cccc(N=Cc3c(C)[nH]n(-c4ccccc4)c3=O)c2n1 do in these assays?
MCF10A rerep: 1.8%; HT1080NT lethal: -17.8%; KB-3-1 cytotox: inactive; KB-V1 cytotox: 13µM*; SW480 rerep: 7.31µM*; HT1080 IDH1KD tx: inconclusive

What do the screens show for `O=C(COc1ccccc1F)OCc1cc(=O)n2nc(C3CC3)sc2n1`?
KB-3-1 cytotox: inactive; KB-V1 cytotox: inactive

Results for COc1ccc(-c2nc(NC(=O)c3ccc(OCC(=O)Nc4ccc(F)cc4)c(OC)c3)sc2C)cc1 ?
MCF10A rerep: 20.6µM*; HT1080NT lethal: 18.4µM*; KB-3-1 cytotox: inactive; KB-V1 cytotox: inactive; SW480 rerep: 20.5%; HT1080 IDH1KD tx: 16.4µM*

Results for CCCn1c(=NC(=O)c2cc3ccccc3o2)c(C(=O)OCC)cc2c(=O)n3ccccc3nc21 ?
KB-3-1 cytotox: inactive; KB-V1 cytotox: inactive

How did c1ccc(-c2cc(-c3nc4ccccc4[nH]3)c3ccccc3n2)cc1 do in these assays?
MCF10A rerep: inconclusive; HT1080NT lethal: -28.6%; KB-3-1 cytotox: 16.4µM*; KB-V1 cytotox: 16.4µM*; SW480 rerep: -1.1%; HT1080 IDH1KD tx: inconclusive

How did O=c1[nH]c2ccccc2c(=O)c2ccccc12 do in these assays?
HT1080NT lethal: -1.2%; KB-3-1 cytotox: inactive; KB-V1 cytotox: inactive; HT1080 IDH1KD tx: -3.9%

How did CCc1ccc(N2CC(C(=O)Nc3ccc(OC)c(S(=O)(=O)N4CCOCC4)c3)CC2=O)cc1 (stereo not given) do in these assays?
HT1080NT lethal: -1.3%; KB-3-1 cytotox: inactive; KB-V1 cytotox: inactive; HT1080 IDH1KD tx: 0.4%

How did CCC(=O)N1CCN(c2ccc(Cl)cc2NC(=O)c2ccc([N+](=O)[O-])o2)CC1 do in these assays?
MCF10A rerep: inconclusive; HT1080NT lethal: inconclusive; KB-3-1 cytotox: inactive; KB-V1 cytotox: inactive; SW480 rerep: 9.2µM*; HT1080 IDH1KD tx: inconclusive

Results for Clc1ccc(-c2cnc3n2CCC3)cc1 ?
MCF10A rerep: 19.9%; HT1080NT lethal: 35.5µM*; KB-3-1 cytotox: inactive; KB-V1 cytotox: inactive; SW480 rerep: -1.9%; HT1080 IDH1KD tx: inconclusive

What do the screens show for `CCCc1nc2c(s1)CCc1onc(-c3ccc(OC)cc3)c1-2`?
MCF10A rerep: 8.2µM*; HT1080NT lethal: -0.1%; KB-3-1 cytotox: inactive; KB-V1 cytotox: inactive; SW480 rerep: -1.5%; HT1080 IDH1KD tx: 2.5%

What do the screens show for `CC(C)COC(=O)C1C(=O)CC(C)(O)C(C(=O)OCC(C)C)C1c1cccnc1` (stereo not given)?
MCF10A rerep: -1.4%; HT1080NT lethal: 5.3%; KB-3-1 cytotox: inactive; KB-V1 cytotox: 16.4µM*; SW480 rerep: -7.6%; HT1080 IDH1KD tx: 9.2%

How did COc1ccc(CNCCC(c2ccc(OC(C)C)cc2)c2ccccc2OC)cc1 (stereo not given) do in these assays?
MCF10A rerep: inconclusive; HT1080NT lethal: inconclusive; KB-3-1 cytotox: inconclusive; KB-V1 cytotox: 20.6µM*; SW480 rerep: inconclusive; HT1080 IDH1KD tx: inconclusive

Results for O=C(COc1ccc(/C=N/NC(=O)c2cc3ccccc3o2)cc1Br)Nc1ccccc1 ?
MCF10A rerep: inconclusive; HT1080NT lethal: -25.0%; KB-3-1 cytotox: 13µM*; KB-V1 cytotox: inconclusive; SW480 rerep: inconclusive; HT1080 IDH1KD tx: -1.8%

What do the screens show for `O=C(CN1C(=O)NC2(CCCCCC2)C1=O)Nc1ccc(OC(F)(F)F)cc1`?
HT1080NT lethal: -23.4%; KB-3-1 cytotox: inactive; KB-V1 cytotox: inactive; HT1080 IDH1KD tx: inconclusive

What do the screens show for `O=[N+]([O-])c1ccccc1OCCOCCOc1cccc2cccnc12`?
MCF10A rerep: inconclusive; HT1080NT lethal: 0.6%; KB-3-1 cytotox: inactive; KB-V1 cytotox: inactive; SW480 rerep: -5.0%; HT1080 IDH1KD tx: 8.3%

How did Cc1nc(-c2ccccc2)sc1-c1ccc(SCC(=O)NCc2ccccc2Cl)nn1 do in these assays?
KB-3-1 cytotox: inactive; KB-V1 cytotox: inactive

What do the screens show for `O=C1CCCC2=C1C1(CCSC1)N=C(Nc1nc3ccccc3o1)N2` (stereo not given)?
KB-3-1 cytotox: inactive; KB-V1 cytotox: inactive

What do the screens show for `CCOc1ccc(C2c3c(oc4ccc(C)cc4c3=O)C(=O)N2Cc2ccc3c(c2)OCO3)cc1OC` (stereo not given)?
KB-3-1 cytotox: inactive; KB-V1 cytotox: inactive

How did O=C(Nc1cccc(S(=O)(=O)C(F)F)c1)c1ccc(S(=O)(=O)N2CCCCC2)cc1 do in these assays?
MCF10A rerep: -2.0%; HT1080NT lethal: inconclusive; KB-3-1 cytotox: inconclusive; KB-V1 cytotox: inconclusive; SW480 rerep: -7.2%; HT1080 IDH1KD tx: inconclusive

How did COc1ccc(CCNC(=O)c2c(C)nn(-c3ccc(F)cc3)c2-n2cccc2)cc1OC do in these assays?
KB-3-1 cytotox: 5.8µM*; KB-V1 cytotox: 5.17µM*
